Growth data for 11 compounds are collected here from PubChem BioAssay (NCI).

The panel holds about 83,000 compounds, 20% with a hit somewhere; the sample as a whole holds those more often.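 Growth was measured after 48 h exposure to one concentration of compound in 96-well plates. Values under 10 count as active.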 A number with no mark means an inactive call. Active and inactive are the calls of the source.

Holding throughout (experiment): NCI-60 one-dose screen, 48 h (100 = growth as untreated, 0 = no growth, -100 = all killed)
Holding throughout (details): 10 µM unless noted

For experiment [1], the system named is NCI-H23 lung.
The subject of experiment [2] is NCI-H226 lung.
In experiment [3] the test system is NCI-H322M lung.
The subject of experiment [4] is HOP-62 NSCLC.
The test system of experiment [5] is NCI-H460 lung.
Experiment [6] relates to HOP-92 NSCLC.
Experiment [7] relates to NCI-H522 lung.
The subject of experiment [8] is A549/ATCC NSCLC.
Experiment [9] concerns 786-0 renal.
For experiment [10], the system named is COLO 205 colon.

Consider `CCN(CC)c1ccc(/C=C/C(=O)c2ccc(Nc3nc(Nc4ccccc4)nc(Nc4ccccc4)n3)cc2)cc1`, for which the growth in experiment [1] was 62.5%; in experiment [2] it was 63.8%; in [3] it was 62.4%; in experiment [4], 50.8%; in experiment [5] it was 24.8%; in experiment [6] it was 24.2%. The growth is 46.8% in experiment [7], 37.6% in experiment [8], 61.8% in [9] and 27.9% in experiment [10].
Take `CCCCCCNC(=O)Oc1ccc(/C(=C(/C)Cc2ccc(OC)cc2)c2ccc(OCCCN(C)C)cc2)cc1`: the growth in experiment [1] was 70.7%; in [2], 90.5%; in [3], 70.5%; in experiment [4], 76%; in experiment [5] it was -52.7% (active); in [6] it was 25%. The growth was 36.4% in experiment [7], 31.9% in [8], 44.5% in [9] and -84% (active) in [10].
In the case of `C=CC(=O)NCc1ccc(Nc2nccc(-c3ccc(N4CCCC4)c(C#N)c3)n2)cc1`, the growth in [1] is 49.7%; in experiment [2] it was 39.9%; in experiment [3], 41%; in [4], 17.1%; in [5], 23.3%; in experiment [6], 36.8%. In addition, the growth is 19.2% in experiment [7], 19.2% in [8], 17.6% in [9] and 31.4% in experiment [10].
On to `O=C(Cn1c(=O)sc2ccccc21)NNS(=O)(=O)c1ccccc1[N+](=O)[O-]`, for which the growth was 98.6% in experiment [1]; 101% in [2]; 104% in experiment [3]; 108% in experiment [4]; 108% in experiment [5]; 104% in experiment [6]. The growth in experiment [7] is 88.5%; in experiment [8], 103%; in [9], 104%; in experiment [10] it was 110%.
For `CCOC(=O)/C=C1\S/C(=N\Nc2cc(=O)[nH]c3ccc(Cl)cc23)N(c2ccccc2)C1=O`, the growth in [1] is 90.5%; in [2], 89.6%; in experiment [3], 98.6%; in [4], 88%; in experiment [5] it was 102%; in [6], 91.7%. The growth in [7] was 79.7%; in [8], 105%; in experiment [9], 93.8%; in experiment [10], 65%.
As to `C=CCn1c(SCC(=O)Nc2ccc(C(=O)/C=C/c3ccc(Cl)cc3)cc2)nnc1-c1cc(-c2ccc(S(N)(=O)=O)cc2)nc2ccccc12`, the growth was 99.3% in [1]; 89.6% in experiment [2]; 99.7% in experiment [3]; 91.8% in experiment [4]; 103% in experiment [5]; 91.4% in [6]. For the same compound, the growth was 98.3% in [7], 92.6% in experiment [8], 83.1% in [9] and 103% in experiment [10].
Turning to `NC(=O)c1c(NC(=O)c2ccccc2)sc2c1CCC(=O)C2`, the growth is 5.93% (active) in [1]; 16.2% in experiment [2]; 88.2% in [3]; 45.1% in experiment [4]; 11.6% in experiment [5]; -11.5% (active) in [6]. Besides, the growth in [7] was -9.03% (active); in experiment [8], 30%; in experiment [9], 28%; in experiment [10], -49.9% (active).
Consider `O=C(c1ccc(-c2nc(CSc3nc4ccccc4s3)no2)cc1)N1CCSCC1`, for which the growth is 52.9% in experiment [1]; 68.4% in experiment [2]; 100% in experiment [3]; 75.9% in experiment [4]; 69.6% in experiment [5]; 66.4% in [6]. Besides, the growth in experiment [7] was 19.7%; in [8], 52.1%; in [9] it was 90.6%; in experiment [10], 87.8%.
For `O=C1N[C@@H]2NC(=[N+]3CCOCC3)N[C@@H]2N1`, the growth was 103% in experiment [1]; 94.8% in experiment [2]; 96.3% in experiment [3]; 103% in experiment [4]; 104% in experiment [5]; 120% in [6]. Also, the growth in [7] is 92.9%; in [8], 101%; in [9], 98.8%; in experiment [10], 115%.
As to `O=C1/C(=C/c2ccc(F)cc2)COc2ccc(O)c(O)c21`, the growth in experiment [1] was 44.3%; in experiment [2], 79.6%; in [3], 39.9%; in experiment [4], 8.74% (active); in [5], 48.6%; in experiment [6], 6.21% (active). Besides, the growth in experiment [7] is -65.1% (active); in experiment [8] it was 47.4%; in experiment [9], -47.6% (active); in experiment [10] it was 28%.
As to `CN(C)CCNC(=O)c1cccc(-c2cnc3ccc(-c4ccc5c(c4)OCO5)nn23)c1`, the growth was 69.2% in [1]; 75.3% in experiment [2]; 58.6% in experiment [3]; 88.4% in experiment [4]; 4.35% (active) in experiment [5]; 72.4% in experiment [6]. The growth is 87.7% in experiment [7], 87% in experiment [8], 74.2% in [9] and 74.8% in experiment [10].
